Calls of active or inactive are those of the source.

Here are results for nine compounds from PubChem BioAssay.

A short description of test [1]: small molecules captured by biotinylated probe aFSTL3 – biochemical, small-molecule microarray, fluorescence 635/667, stem cell growth factor project, primary screen (AID 1064).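 Note: measures binding of the biotinylated anti-FSTL3 antibody to printed compounds.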 The following applies: higher = more signal.
Test [2] is described as follows: binders from COS7 lysate, DM2A8 probe, primary screen, torsin A project, cell lysate, small-molecule microarray, fluorescence 635/667 (AID 1065). The conditions noted are these: higher = more signal, COS7 lysate expressing mutant human TOR1A.
The nature of test [3]: small molecules captured by biotinylated probe aFGF2 – biochemical, small-molecule microarray, fluorescence 635/667, stem cell growth factor project, primary screen (AID 1067).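 Note: measures binding of biotinylated aFGF2 protein to printed compounds on slides; z-score merges feature fluorescence and signal-to-noise across triplicate slides.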 The conditions noted are these: higher = more signal.
A short description of test [4]: small molecules captured by biotinylated probe aFGF10 – biochemical, small-molecule microarray, fluorescence 635/667, stem cell growth factor project, primary screen (AID 1071).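 Note: score merges 667 nm spot intensity and signal to noise from triplicate slides.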 The following applies: higher = more signal.
Test [5] concerns the target Neurogenic locus notch homolog protein 2 (Homo sapiens) (UniProt Q04721). As to the kind of experiment: small molecules binding Notch2 protein – biochemical, small-molecule microarray, 635 nm fluorescence, stem cell growth factors, primary screen (AID 1073). The conditions noted are these: higher = more signal.
For test [6], the target named is Pro-neuregulin-1, membrane-bound isoform (Homo sapiens) (UniProt Q02297). The test can be described thus: small molecules binding neuregulin-1 protein – biochemical, small-molecule microarray, fluorescence 635/667, psychiatric disease protein project, primary screen (AID 1075).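 Note: score combines 667 nm spot fluorescence with signal to noise.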 The following applies: NRG1 binding, 635 nm fluorescence, higher = more signal.
The test system of test [7] is Neuregulin-1 EGF-like domain. The test can be described thus: small molecules binding NRG1 EGF domain – biochemical, small-molecule microarray, 635 nm fluorescence, primary screen (AID 1081).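 Note: binding of the protein to compounds printed on small-molecule microarray slides.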 The conditions noted are these: higher = more signal.
A short description of test [8]: FRG1 expression reporter modulators in myotubes – cell-based, C2C12 myotubes, firefly/Renilla luciferase, luminescence, FRG1 inhibition for FSHD, primary screen (AID 1084). The following applies: FRG1 promoter luciferase, higher = more signal, called active from +8 up or from −8 down.
Test [9] is described as follows: small molecules captured by biotinylated probe aFST – biochemical, small-molecule microarray, fluorescence 635/667, stem cell growth factor project, primary screen (AID 1086).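 Note: score merges 667 nm fluorescence with signal-to-noise of each printed compound spot.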 The conditions noted are these: higher = more signal.
Test [10] can be described thus: binders of probe aHhip on microarray, primary screen, stem cell growth factor project, biochemical, small-molecule microarray, fluorescence 635/667 (AID 1087).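 Note: score merges spot fluorescence at 667nm with spot signal to noise ratio.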 The conditions noted are these: higher = more signal.
In test [11] the test system is PRMT1 (protein arginine N-methyltransferase 1). The test can be described thus: small molecules binding arginine methyltransferase PRMT1 – biochemical, small-molecule microarray, 635 nm fluorescence, primary screen (AID 1088).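 Note: binding of Prmt1 protein to compounds spotted on small-molecule microarray slides.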 The conditions noted are these: higher = more signal.
Test [12] in a line: growth effects on S. cerevisiae YJM789 – YJM789 clinical isolate, OD600, 24 h, basal, primary screen (AID 1089).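 Note: growth of clinical yeast isolate S. cerevisiae YJM 789 seeded 1000 cells per well; test concentration not given here.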 The conditions noted are these: higher = more signal, called active from +8 up or from −8 down.
The nature of test [13]: S. pombe growth modifiers, basal conditions – strain 972, OD600, 24 h, no modulator, primary screen (AID 1090).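 Note: basal condition with compound alone and no growth modifier present; test concentration not given here.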 The conditions noted are these: S. pombe 972 growth, higher = more signal, called active from +8 up or from −8 down.
Test [14] is described as follows: budding yeast growth modifiers under rapamycin – strain BY4716, OD600, 96 h, primary screen (AID 1091). Note: test concentration not given here. The conditions noted are these: S. cerevisiae BY4716 + rapamycin, higher = more signal, called active from +8 up or from −8 down.
Test [15] has as its target Torsin-1A-interacting protein 2 (Homo sapiens) (UniProt Q8NFQ8). As to the kind of experiment: small molecules binding lysate-expressed LULL1 – cell lysate, human LULL1 lysate, 635/667 nm fluorescence, primary screen (AID 1092).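 Note: score merges per-feature 667 nm fluorescence with signal-to-noise.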 The following applies: small-molecule microarray, hLULL1 lysate binding, 635 nm fluorescence; higher = more signal.
Test [16] in a line: optical density change of DRC41 E. coli – strain DRC41, OD650, 24 h, E. coli filamentation project, primary screen (AID 1093).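 Note: MC1000 strain lacking acrAB efflux and sulA so SOS filamentation is blocked; test concentration not given here.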 The following applies: E. coli DRC41 growth, higher = more signal, called active from +8 up or from −8 down.
The nature of test [17]: probe aLefty2 binding to arrayed compounds – biochemical, biotinylated probe, 635/667 nm fluorescence, primary screen (AID 1094).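 Note: score merges spot fluorescence near 667 nm with spot signal-to-noise ratio.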 The conditions noted are these: small-molecule microarray, higher = more signal.
Test [18] has as its system Noggin (protein binding on small-molecule microarray). The test can be described thus: small molecules binding Noggin protein – biochemical, 635/667 nm fluorescence, primary screen (AID 1095).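 Note: score merges 667 nm feature fluorescence with signal to noise over triplicate slides.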 The following applies: 635 nm fluorescence, higher = more signal.
In test [19] the target is Neurogenic locus notch homolog protein 3 (Homo sapiens) (UniProt Q9UM47). The test can be described thus: small molecules binding NOTCH3 protein – biochemical, 635/667 nm fluorescence, primary screen (AID 1096). The following applies: small-molecule microarray, 635 nm fluorescence, higher = more signal.
Test [20] in a line: probe aEGFR binding to arrayed compounds – biochemical, biotinylated probe, 635/667 nm fluorescence, primary screen (AID 1097).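 Note: probe is a biotinylated anti-EGFR antibody binding compounds printed on slides; score combines fluorescence near 667 nm and signal to noise of each spot.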 The following applies: small-molecule microarray, higher = more signal.

Chain of Neurogenic locus notch homolog protein 3 (Homo sapiens) (Q9UM47 whole entry, looked up): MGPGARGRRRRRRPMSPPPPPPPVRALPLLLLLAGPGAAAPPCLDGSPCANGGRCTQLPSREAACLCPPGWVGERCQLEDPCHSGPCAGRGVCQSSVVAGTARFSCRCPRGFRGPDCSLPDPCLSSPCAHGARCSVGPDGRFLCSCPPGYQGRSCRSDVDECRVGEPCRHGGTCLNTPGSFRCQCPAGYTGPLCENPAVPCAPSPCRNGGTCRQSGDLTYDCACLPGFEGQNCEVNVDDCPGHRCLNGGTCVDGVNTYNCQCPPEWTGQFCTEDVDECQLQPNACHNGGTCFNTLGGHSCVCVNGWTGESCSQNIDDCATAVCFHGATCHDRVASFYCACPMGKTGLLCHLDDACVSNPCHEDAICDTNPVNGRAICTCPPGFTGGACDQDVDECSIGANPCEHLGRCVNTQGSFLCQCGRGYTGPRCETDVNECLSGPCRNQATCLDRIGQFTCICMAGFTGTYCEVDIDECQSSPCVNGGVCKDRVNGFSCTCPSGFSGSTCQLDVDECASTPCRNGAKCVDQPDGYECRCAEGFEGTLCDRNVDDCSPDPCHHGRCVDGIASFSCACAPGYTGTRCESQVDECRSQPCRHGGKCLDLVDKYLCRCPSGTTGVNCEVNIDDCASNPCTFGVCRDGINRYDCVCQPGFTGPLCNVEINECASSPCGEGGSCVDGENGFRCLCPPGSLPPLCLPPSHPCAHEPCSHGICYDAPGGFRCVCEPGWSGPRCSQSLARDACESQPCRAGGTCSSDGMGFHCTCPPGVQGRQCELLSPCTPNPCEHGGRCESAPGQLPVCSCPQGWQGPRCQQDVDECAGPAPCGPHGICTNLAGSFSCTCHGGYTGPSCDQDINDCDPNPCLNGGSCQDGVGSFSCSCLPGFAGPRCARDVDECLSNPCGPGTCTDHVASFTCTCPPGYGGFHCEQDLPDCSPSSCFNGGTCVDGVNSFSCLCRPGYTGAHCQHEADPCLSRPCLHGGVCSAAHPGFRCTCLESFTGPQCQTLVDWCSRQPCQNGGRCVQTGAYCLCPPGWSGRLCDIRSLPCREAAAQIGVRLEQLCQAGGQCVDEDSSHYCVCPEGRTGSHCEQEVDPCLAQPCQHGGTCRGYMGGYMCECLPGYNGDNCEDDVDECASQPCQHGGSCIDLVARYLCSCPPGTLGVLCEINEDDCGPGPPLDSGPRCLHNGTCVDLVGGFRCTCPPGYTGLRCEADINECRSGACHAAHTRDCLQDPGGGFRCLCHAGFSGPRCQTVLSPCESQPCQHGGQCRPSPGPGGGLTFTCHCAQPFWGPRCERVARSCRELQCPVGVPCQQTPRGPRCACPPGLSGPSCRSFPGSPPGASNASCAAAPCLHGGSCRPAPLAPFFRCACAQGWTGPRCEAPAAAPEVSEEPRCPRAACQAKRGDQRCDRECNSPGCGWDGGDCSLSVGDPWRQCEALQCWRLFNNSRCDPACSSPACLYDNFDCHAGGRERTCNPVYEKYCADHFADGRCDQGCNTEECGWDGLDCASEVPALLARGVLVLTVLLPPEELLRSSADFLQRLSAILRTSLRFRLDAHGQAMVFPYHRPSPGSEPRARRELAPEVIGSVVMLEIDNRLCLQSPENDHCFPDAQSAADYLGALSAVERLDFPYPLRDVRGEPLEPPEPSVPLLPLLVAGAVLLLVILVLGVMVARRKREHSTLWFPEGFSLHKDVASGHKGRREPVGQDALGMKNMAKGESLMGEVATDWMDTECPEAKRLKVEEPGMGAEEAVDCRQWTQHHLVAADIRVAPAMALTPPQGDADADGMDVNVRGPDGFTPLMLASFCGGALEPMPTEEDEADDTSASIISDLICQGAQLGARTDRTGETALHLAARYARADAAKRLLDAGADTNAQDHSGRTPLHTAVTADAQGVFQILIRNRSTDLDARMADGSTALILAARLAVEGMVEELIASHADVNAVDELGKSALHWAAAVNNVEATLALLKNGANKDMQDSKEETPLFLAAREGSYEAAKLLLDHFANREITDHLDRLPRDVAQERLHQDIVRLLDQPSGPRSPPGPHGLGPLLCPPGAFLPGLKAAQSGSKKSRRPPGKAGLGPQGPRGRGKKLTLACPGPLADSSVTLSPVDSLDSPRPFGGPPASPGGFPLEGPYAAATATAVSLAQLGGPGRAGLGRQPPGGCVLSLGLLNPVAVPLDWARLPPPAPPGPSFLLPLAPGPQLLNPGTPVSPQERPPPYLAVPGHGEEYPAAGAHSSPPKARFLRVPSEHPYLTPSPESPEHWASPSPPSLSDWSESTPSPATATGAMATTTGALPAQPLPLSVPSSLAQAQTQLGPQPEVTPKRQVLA
Chain of Neurogenic locus notch homolog protein 2 (Homo sapiens) (Q04721 whole entry, looked up, canonical isoform): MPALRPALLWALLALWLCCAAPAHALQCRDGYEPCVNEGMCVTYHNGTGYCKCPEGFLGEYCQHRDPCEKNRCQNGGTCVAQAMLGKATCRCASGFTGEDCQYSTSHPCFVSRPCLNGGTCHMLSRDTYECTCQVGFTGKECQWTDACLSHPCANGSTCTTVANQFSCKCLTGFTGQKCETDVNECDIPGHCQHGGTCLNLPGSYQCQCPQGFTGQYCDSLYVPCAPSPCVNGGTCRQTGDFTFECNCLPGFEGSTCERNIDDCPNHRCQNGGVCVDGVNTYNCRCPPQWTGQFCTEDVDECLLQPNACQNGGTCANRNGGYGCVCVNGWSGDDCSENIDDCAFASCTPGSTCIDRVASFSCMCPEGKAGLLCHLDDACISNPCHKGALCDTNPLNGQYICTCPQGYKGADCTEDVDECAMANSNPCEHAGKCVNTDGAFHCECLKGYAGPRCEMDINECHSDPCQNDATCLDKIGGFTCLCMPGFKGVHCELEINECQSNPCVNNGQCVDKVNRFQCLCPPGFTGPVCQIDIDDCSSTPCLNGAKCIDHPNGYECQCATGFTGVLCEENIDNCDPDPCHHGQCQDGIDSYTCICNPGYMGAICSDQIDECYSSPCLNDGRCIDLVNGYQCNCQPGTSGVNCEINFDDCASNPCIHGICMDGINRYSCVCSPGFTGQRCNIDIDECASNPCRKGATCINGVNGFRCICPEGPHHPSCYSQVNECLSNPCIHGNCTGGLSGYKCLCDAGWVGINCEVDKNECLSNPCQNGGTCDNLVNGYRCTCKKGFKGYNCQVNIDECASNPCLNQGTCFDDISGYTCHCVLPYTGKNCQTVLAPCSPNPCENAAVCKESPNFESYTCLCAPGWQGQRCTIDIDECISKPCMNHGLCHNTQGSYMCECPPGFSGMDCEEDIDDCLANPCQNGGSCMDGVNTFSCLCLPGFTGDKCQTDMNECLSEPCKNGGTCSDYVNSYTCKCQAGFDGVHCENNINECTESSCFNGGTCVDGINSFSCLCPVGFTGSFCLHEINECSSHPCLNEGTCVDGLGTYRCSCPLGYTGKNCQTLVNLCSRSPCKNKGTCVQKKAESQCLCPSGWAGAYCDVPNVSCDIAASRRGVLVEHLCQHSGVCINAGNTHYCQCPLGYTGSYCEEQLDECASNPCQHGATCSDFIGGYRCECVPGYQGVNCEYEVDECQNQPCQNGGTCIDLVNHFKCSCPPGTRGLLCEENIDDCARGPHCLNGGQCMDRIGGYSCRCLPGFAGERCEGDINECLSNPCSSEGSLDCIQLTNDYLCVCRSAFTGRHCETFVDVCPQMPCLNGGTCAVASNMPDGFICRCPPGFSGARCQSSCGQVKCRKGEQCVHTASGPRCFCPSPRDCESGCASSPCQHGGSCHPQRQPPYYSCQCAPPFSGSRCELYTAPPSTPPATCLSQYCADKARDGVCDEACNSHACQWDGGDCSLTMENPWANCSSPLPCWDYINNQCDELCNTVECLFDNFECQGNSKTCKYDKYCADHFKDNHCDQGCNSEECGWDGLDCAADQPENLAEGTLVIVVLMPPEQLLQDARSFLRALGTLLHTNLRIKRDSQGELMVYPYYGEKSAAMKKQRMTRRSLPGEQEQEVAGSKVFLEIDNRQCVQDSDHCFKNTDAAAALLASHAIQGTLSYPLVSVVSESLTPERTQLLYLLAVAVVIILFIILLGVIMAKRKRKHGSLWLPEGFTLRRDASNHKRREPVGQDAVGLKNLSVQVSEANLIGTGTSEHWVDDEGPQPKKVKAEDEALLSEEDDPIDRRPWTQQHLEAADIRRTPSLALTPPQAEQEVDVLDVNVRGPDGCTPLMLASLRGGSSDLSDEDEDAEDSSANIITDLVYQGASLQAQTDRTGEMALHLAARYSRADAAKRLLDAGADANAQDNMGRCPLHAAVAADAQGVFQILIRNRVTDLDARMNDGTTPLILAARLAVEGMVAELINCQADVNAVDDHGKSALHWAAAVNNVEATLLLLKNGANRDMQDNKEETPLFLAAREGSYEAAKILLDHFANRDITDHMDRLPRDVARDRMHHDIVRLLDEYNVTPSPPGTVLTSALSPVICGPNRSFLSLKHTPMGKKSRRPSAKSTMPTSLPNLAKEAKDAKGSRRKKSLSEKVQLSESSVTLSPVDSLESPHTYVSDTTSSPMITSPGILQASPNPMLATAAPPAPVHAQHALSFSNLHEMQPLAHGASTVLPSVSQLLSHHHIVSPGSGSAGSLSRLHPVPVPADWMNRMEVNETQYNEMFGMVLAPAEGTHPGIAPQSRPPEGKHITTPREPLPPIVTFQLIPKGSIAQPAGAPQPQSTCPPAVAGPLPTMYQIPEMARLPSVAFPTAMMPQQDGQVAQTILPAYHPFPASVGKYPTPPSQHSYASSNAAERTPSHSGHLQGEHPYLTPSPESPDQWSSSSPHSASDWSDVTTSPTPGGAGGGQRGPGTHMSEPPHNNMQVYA

`O=C1OCC=C[C@H]2OC34C=CCN(c5ccc6ccccc6c5)C(=O)[C@H]3N(CCCO)C(=O)[C@@H]4[C@@H]12` (stereo not given in full): the composite z-score in test [1] is 0.714; in test [2], -2.17; in [3], -0.102; in test [4], -0.657; in [5] it was -0.894; in [6] it was -0.0772. For the same compound, the composite z-score in test [7] was 1.59; in test [9], -0.234; in test [10] it was 0.0515; in test [11], -0.3; in test [15], -0.309; in test [17], 0.0061. In addition, the figures for the composite z-score in test [18], in test [19] and in test [20] were 0.0654, 0.0404 and -0.186, respectively. The z-score was 0.389 (inactive) in test [8]; 0.0281 (inactive) in test [12]; -0.318 (inactive) in [13]; 0.0596 (inactive) in test [14]; 0.993 (inactive) in test [16].

Turning to `O=C/C=C/c1ccc(Cl)cc1`, the composite z-score is -0.0244 in test [1]; -0.385 in [2]; 0.0086 in test [3]; 0.439 in test [4]; -0.885 in test [5]; -0.476 in [6]. Besides, the composite z-score is 0.651 in test [7]; -0.493 in test [9]; -0.282 in test [10]; -1.24 in test [11]; -1.2 in test [15]; -0.134 in [17]. Besides, the results for the composite z-score in [18], in [19] and in [20] were -0.968, -1.09 and -0.113, respectively. The z-score in test [8] is -0.678 (inactive); in test [12], -10.4 (active); in [13], -20.1 (active); in [14] it was -2.49 (inactive); in [16], -0.767 (inactive).

As to `C=CC[C@@]1(C(=O)O)N=C(c2ccc(OCCCO)cc2)O[C@@H]1c1ccccc1N=[N+]=[N-]`, the composite z-score in [1] is 1.44; in test [2], -0.0147; in test [3], -0.0112; in test [4], 0.484; in test [5], 0.0707; in test [6], 0.915. Further, the composite z-score in [7] was found to be 1.07; in test [9], 0.965; in test [10], 0.421; in test [11] it was 1.23; in test [15], 3.24; in test [17], 0.23. For the same compound, the composite z-score in [18] was -0.203; in test [19] it was -0.231; in test [20], -0.0225. Moreover, the z-score in test [8] is 4.25 (inactive); in test [12], 0.0908 (inactive); in test [13] it was -0.594 (inactive); in test [14], -1.46 (inactive); in test [16] it was 0.0672 (inactive).

Consider `O=C1C2C=CC(C(O)c3cccs3)N(Nc3ccccc3F)C2C(=O)N1c1ccccc1` (stereo not given), for which the composite z-score in test [1] was -0.111; in test [2] it was 0.28; in [3], -0.0951; in [4], 0.711; in test [5] it was 0.92; in test [6], 1.07. In addition, the composite z-score in [7] was 1.17; in test [9] it was 0.267; in [10], -0.196; in test [11] it was -0.441; in test [15], 3.17; in test [17] it was 0.0166. The results for the composite z-score in test [18], in test [19] and in test [20] were -0.226, 0.476 and -0.11, respectively. Besides, the z-score in [8] is 0.69 (inactive); in test [12], -0.471 (inactive); in [13], 0.915 (inactive); in [14], -0.867 (inactive); in test [16], 0.153 (inactive).

In the case of `NC(=O)NCC#Cc1ccc2c(c1)[C@]1(C(=O)N2)[C@H](C(=O)N2CCCCCCC2)[C@H]2C(=O)O[C@H](c3ccccc3)[C@H](c3ccccc3)N2[C@@H]1c1ccc(OCCO)cc1`, the composite z-score in [1] is 3.14; in [2] it was 0.756; in test [3], 0.326; in [4], 0.904; in test [5] it was 0.481; in [6], 0.463. Moreover, the composite z-score in test [7] was found to be 0.292; in test [9], 3.05; in [10], 3.7; in test [11], 1.43; in [15] it was 2.06; in test [17], 1.63. For the same compound, the composite z-score in test [18] is 1.47; in [19] it was 1.02; in [20] it was 0.864. Moreover, the z-score was 0.832 (inactive) in test [8]; 1.65 (inactive) in test [12]; 0.562 (inactive) in [13]; 4.58 (inactive) in [14]; -0.219 (inactive) in test [16].

As to `CC(C)N1CC=CC23O[C@@H]4C=CCOC(=O)[C@@H]4[C@H]2C(=O)N(CCO)[C@@H]3C1=O` (stereo not given in full), the composite z-score is 0.283 in test [1]; -1.72 in test [2]; -0.187 in test [3]; -0.484 in test [4]; -1.11 in test [5]; 0.247 in [6]. Besides, the composite z-score in test [7] is 1.02; in test [9], -0.634; in test [10], -0.397; in [11], 0.53; in [15] it was 3.37; in test [17], -0.328. The composite z-score in test [18] is -0.431; in test [19], 0.173; in test [20], -0.287. Further, the z-score was 0.188 (inactive) in [8]; 1.14 (inactive) in [12]; 0.24 (inactive) in test [13]; -0.938 (inactive) in test [14]; 0.73 (inactive) in test [16].

In the case of `O=C1OCCC=C[C@H]2OC34C=CCN(Cc5ccccc5)C(=O)[C@H]3N(CCCO)C(=O)[C@@H]4C12` (stereo not given in full), the composite z-score in [1] was -0.274; in test [2], 0.0519; in test [3] it was -0.116; in test [4], -0.479; in test [5], -0.747; in test [6], -0.555. Moreover, the composite z-score is 0.187 in [7]; -0.327 in test [9]; -0.0003 in test [10]; -0.595 in [11]; 0.549 in test [15]; -0.0807 in test [17]. Moreover, the results for the composite z-score in test [18], in [19] and in [20] were -0.335, -0.278 and -0.175, respectively. Moreover, the z-score in test [8] was -0.138 (inactive); in test [12] it was 0.252 (inactive); in test [13] it was -0.206 (inactive); in test [14] it was -1.54 (inactive); in test [16], 2.79 (inactive).

Regarding `COCCOC(=O)N1C(=O)[C@@]2(c3cc(C#CCNC(N)=O)ccc31)[C@H](c1ccccc1OCCO)N1[C@H](c3ccccc3)[C@H](c3ccccc3)OC(=O)[C@H]1[C@@H]2C(N)=O`, the composite z-score was -0.309 in test [1]; 0.092 in test [2]; -0.171 in test [3]; 0.244 in [4]; 0.77 in test [5]; 0.429 in [6]. Moreover, the composite z-score was 0.874 in test [7]; 0.477 in [9]; -0.284 in [10]; 1.55 in test [11]; -0.0889 in test [15]; -0.0823 in [17]. The composite z-score in test [18] was 1.1; in [19], 1.09; in test [20] it was -0.0512. Moreover, the z-score in [8] was -1.33 (inactive); in test [12], 1.86 (inactive); in test [13], 1.59 (inactive); in [14] it was 3.25 (inactive); in [16], -0.244 (inactive).

`COc1ccccc1CN1C(=O)c2ccccc2[C@@H](C(=O)NCCN2CCOCC2)[C@@H]1c1ccc(CO)cc1`: the composite z-score in [1] is 0.109; in test [2], -0.267; in [3], -0.0999; in [4], 0.539; in [5], 0.159; in test [6], 1.01. The composite z-score in test [7] was 1.47; in [9], -0.2; in [10], -0.169; in test [11], 0.663; in test [15] it was 3.32; in [17], -0.0948. The composite z-score in [18] is 0.025; in test [19], 0.209; in [20], -0.156. Besides, the z-score in test [8] was -2.69 (inactive); in [12], -0.884 (inactive); in [13] it was 0.067 (inactive); in test [14] it was -0.805 (inactive); in test [16], 0.339 (inactive).
